The source made the active and inactive calls. Unless noted, how the calls were made is not given here.
Experiments:
[1] = tested on: Wnt5a (protein binding on small-molecule microarray); assay: Wnt5a binders on small-molecule microarray, primary screen, biophysical, 635/667 nm fluorescence (AID 1142); details: 635 nm fluorescence, higher = more signal;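 further: fluorescence read at 667 nm with signal to noise per printed feature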
[2] = cell viability in Huh7 cells, primary screen, cytotoxicity control for HCV replication inhibitor project, CellTiter-Glo luminescence, basal, 48 h (AID 1143); details: Huh7 HCV replicon, higher = more signal, called active from +8 up or from −8 down;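 further: Huh7 hepatoma cells carrying a hepatitis C replication reporter with no stimulus; test concentration not given here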
[3] = P. aeruginosa biofilm formation inhibitors, primary screen, PAO1 strain, BacTiter-Glo luminescence, LB-PBS (AID 1144); details: 12 h, higher = more signal
[4] = CREB reporter modulators without forskolin, primary screen, cell-based, PC12, CRE-LacZ reporter, unstimulated (AID 1145); details: no forskolin, luminescence, 4.5 h, higher = more signal, called active from +8 up or from −8 down
[5] = CREB reporter modulators under forskolin, primary screen, cell-based, PC12, CRE-LacZ reporter, forskolin-stimulated (AID 1146); details: luminescence, 4.5 h, higher = more signal, called active from +8 up or from −8 down;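 further: PC12 cells with 6xCRE LacZ reporter stimulated by forskolin 10 µM; beta-galactosidase reporter signal reflecting CREB driven transcription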
[6] = molecular target: Streptavidin (Streptomyces avidinii) (UniProt P22629); assay: streptavidin binders on small-molecule microarray, primary screen, artefact control for SMM compound annotation, biophysical, 635/667 nm fluorescence (AID 1147); details: streptavidin binding, higher = more signal;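 further: signal reflects streptavidin binding to arrayed compounds as a control protein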
Chain of Streptavidin (Streptomyces avidinii) (P22629 whole entry, looked up): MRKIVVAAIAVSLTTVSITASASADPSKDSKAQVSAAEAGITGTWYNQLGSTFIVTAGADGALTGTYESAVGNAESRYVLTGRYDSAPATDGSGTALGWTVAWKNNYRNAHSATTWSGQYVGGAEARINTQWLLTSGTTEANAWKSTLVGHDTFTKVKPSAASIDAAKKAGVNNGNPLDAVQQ

[7] = small-molecule binders of probe aInhba, primary screen, biochemical, small-molecule microarray, 635/667 nm fluorescence (AID 1148); details: higher = more signal;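 further: score merges 667nm spot fluorescence with signal-to-noise for antibody binding to printed compounds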
Torsin-1A (Homo sapiens) [8] = molecular target: Torsin-1A (Homo sapiens) (UniProt O14656); assay: torsin A binders from cell lysate, primary screen, small-molecule microarray, wild-type, 635/667 nm (AID 1149); details: COS7 hTOR1A-WT lysate, 635 nm fluorescence, higher = more signal
Chain of Torsin-1A (Homo sapiens) (O14656 whole entry, looked up): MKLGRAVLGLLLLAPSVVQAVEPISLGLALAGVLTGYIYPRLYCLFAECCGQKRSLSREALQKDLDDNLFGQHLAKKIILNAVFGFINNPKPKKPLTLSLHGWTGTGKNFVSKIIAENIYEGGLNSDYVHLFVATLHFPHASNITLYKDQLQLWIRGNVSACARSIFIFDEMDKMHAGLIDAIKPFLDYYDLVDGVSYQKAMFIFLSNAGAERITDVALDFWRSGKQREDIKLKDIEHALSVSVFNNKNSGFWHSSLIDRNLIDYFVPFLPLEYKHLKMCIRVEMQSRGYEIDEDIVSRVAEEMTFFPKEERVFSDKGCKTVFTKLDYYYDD

Torsin-1A (Homo sapiens) [9] = molecular target: Torsin-1A (Homo sapiens) (UniProt O14656); assay: small-molecule binders of mutant TOR1A in lysate, primary screen, cell lysate, small-molecule microarray, COS7 lysate, 635/667 nm fluorescence (AID 1150); details: COS7 hTOR1A mutant lysate, 635 nm fluorescence, higher = more signal;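 further: score pools 667 nm emission and signal to noise measuring lysate protein binding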
[10] = tested on: Sonic hedgehog protein (Shh); assay: small-molecule binders of Shh protein, primary screen, biochemical, small-molecule microarray, 635/667 nm fluorescence (AID 1151); details: small-molecule microarray binding, 635 nm fluorescence; higher = more signal;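 further: Shh protein binding to compounds spotted on small-molecule microarray slides; score combines spot fluorescence intensity with signal-to-noise across triplicate slides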
[11] = E. coli DRC41 culture turbidity changes, primary screen, E. coli filamentation inducer project, strain DRC41, OD650, 48 h (AID 1152);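 further: E. coli MC1000 strain DRC41 lacking acrAB efflux pump and sulA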; details: E. coli DRC41 (acrAB sulA), higher = more signal, called active from +8 up or from −8 down
[12] = small-molecule binders of probe aLefty1, primary screen, biochemical, small-molecule microarray, 635/667 nm fluorescence (AID 1153); details: higher = more signal;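 further: score merges spot fluorescence with signal-to-noise ratio from the scanned slide images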
[13] = PSAC antagonists in infected red cells, primary screen, cell-based, P. falciparum Indochina, OD700, 1 h (AID 1154); details: P. falciparum Indochina infected RBC osmotic lysis, higher = more signal, called active from +8 up or from −8 down
[14] = PSAC antagonists in infected red cells, primary screen, cell-based, P. falciparum Indochina, OD700, 2 h (AID 1155);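 further: lysis reports solute entry through the parasite surface anion channel PSAC; channel blockers reduce lysis of infected cells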; details: P. falciparum Indochina infected erythrocytes, osmotic lysis OD700; higher = more signal, called active from +8 up or from −8 down
[15] = osmotic lysis modulators in infected erythrocytes, primary screen, PSAC antagonist project, cell-based, P. falciparum Indochina, OD700, 3 h (AID 1156); details: higher = more signal, called active from +8 up or from −8 down
[16] = PSAC antagonists in infected red cells, primary screen, cell-based, P. falciparum Indochina, OD700, 18 h (AID 1157); details: P. falciparum Indochina infected erythrocytes, osmotic lysis OD700, 18 h; higher = more signal, called active from +8 up or from −8 down
[17] = modulators of S6 phosphorylation in cells, primary screen, cell-based, A549, cytoblot, luminescence, serum-stimulated (AID 1158); details: A549 phospho-S6 cytoblot, 5 h, higher = more signal;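 further: serum-stimulated A549 lung adenocarcinoma cells; signal is phosphorylated S6 detected by cytoblot immunostaining with HRP secondary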
[18] = molecular target: NADPH oxidase 2 (Homo sapiens) (UniProt P04839); assay: NOX2-dependent H2O2 signal modulators, primary screen, NOX inhibitor project, cell-based, HEK293-NOX2, PMA-stimulated, Amplex Red fluorescence (AID 1159); details: 45 min, higher = more signal, called active from +8 up or from −8 down; further: test concentration not given here
Chain of NADPH oxidase 2 (Homo sapiens) (P04839 whole entry, looked up): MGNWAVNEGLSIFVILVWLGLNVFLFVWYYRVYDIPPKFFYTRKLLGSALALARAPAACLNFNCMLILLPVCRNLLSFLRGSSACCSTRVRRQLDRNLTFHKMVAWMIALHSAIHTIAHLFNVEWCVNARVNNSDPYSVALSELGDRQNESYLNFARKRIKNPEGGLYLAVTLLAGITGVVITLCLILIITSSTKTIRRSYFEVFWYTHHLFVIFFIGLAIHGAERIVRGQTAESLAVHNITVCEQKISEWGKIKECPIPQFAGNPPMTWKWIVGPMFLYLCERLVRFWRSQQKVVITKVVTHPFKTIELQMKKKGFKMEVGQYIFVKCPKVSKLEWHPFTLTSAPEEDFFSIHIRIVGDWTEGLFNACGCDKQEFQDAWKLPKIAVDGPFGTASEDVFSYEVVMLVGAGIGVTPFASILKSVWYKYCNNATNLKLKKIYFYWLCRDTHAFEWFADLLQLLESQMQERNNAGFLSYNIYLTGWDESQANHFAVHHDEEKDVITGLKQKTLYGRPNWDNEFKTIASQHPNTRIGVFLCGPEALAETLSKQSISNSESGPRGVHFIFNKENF

[19] = molecular target: NADPH oxidase 4 (Homo sapiens) (UniProt Q9NPH5); assay: NOX4-dependent H2O2 signal modulators, primary screen, NOX inhibitor project, cell-based, HEK293-NOX4, tetracycline-induced, Amplex Red fluorescence (AID 1160); details: 45 min, higher = more signal, called active from +8 up or from −8 down
Chain of NADPH oxidase 4 (Homo sapiens) (Q9NPH5 whole entry, looked up): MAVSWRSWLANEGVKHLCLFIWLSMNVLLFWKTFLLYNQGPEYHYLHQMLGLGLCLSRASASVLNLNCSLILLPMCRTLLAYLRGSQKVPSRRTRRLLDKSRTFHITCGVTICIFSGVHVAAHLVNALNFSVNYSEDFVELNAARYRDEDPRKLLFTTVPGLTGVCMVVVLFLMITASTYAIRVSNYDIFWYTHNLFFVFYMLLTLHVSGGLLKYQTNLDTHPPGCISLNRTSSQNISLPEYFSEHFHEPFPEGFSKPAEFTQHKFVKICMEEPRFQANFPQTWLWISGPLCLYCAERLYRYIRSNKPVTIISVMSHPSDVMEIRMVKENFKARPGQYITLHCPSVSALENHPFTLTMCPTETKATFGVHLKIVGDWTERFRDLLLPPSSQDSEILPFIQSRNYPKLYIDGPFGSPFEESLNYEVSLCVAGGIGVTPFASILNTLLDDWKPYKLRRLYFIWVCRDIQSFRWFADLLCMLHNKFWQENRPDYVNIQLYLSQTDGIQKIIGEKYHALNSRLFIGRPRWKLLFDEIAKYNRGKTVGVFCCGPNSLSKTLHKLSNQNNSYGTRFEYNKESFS

[20] = molecular target: NADPH oxidase 5 (Homo sapiens) (UniProt Q96PH1); assay: NOX5-dependent H2O2 signal modulators, primary screen, NOX inhibitor project, cell-based, HEK293-NOX5, Amplex Red fluorescence (AID 1161); details: HEK293-NOX5, ionomycin, 45 min, higher = more signal
Chain of NADPH oxidase 5 (Homo sapiens) (Q96PH1 whole entry, looked up): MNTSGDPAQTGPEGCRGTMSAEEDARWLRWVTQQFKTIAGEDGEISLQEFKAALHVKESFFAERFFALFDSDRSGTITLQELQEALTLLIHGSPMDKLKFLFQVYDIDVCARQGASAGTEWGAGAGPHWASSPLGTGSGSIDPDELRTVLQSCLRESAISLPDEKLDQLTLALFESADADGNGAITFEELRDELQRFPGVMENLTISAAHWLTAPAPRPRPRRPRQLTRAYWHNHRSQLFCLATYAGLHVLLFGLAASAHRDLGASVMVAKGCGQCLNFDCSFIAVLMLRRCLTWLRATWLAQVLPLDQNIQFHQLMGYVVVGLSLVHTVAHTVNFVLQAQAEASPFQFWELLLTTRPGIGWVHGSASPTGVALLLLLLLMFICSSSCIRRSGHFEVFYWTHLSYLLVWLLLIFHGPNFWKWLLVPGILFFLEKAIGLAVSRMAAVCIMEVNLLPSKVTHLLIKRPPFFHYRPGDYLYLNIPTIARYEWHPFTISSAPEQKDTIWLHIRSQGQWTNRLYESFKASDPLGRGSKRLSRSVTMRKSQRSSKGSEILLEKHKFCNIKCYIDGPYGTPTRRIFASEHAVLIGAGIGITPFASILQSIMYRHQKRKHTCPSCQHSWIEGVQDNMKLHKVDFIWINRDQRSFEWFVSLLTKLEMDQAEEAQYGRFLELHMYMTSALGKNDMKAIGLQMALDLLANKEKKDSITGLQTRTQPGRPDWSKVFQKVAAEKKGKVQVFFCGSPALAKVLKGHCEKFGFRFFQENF

CCCCC(CC)C(O)C1C=CC2C(=O)N(Cc3ccccc3)C(=O)C2N1n1cnnc1 (stereo not given)
composite z-score [1]: -0.205
z-score [2]: -0.114 (inactive)
z-score [3]: 0.999 (inactive)
z-score [4]: 0.127 (inactive)
z-score [5]: 0.408 (inactive)
composite z-score [6]: 0.124
composite z-score [7]: -0.166
composite z-score (Torsin-1A (Homo sapiens) [8]): 0.17
composite z-score (Torsin-1A (Homo sapiens) [9]): 0.606
composite z-score [10]: -0.405
z-score [11]: -1.5 (inactive)
composite z-score [12]: 0.0903
z-score [13]: 0.218 (inactive)
z-score [14]: 0.0653 (inactive)
z-score [15]: 0.604 (inactive)
z-score [16]: 0.411 (inactive)
z-score [17]: -0.908
z-score [18]: -0.132 (inactive)
z-score [19]: -0.476 (inactive)
z-score [20]: -0.99

CC(C)C(=C=CC[C@@H](O)c1ccc(OCCO)cc1)C[C@@H](O)COCc1ccccc1
composite z-score [1]: 0.13
z-score [2]: -2.24 (inactive)
z-score [3]: -0.933 (inactive)
z-score [4]: 6.97 (inactive)
z-score [5]: -1.23 (inactive)
composite z-score [6]: -0.0104
composite z-score [7]: -0.0762
composite z-score (Torsin-1A (Homo sapiens) [8]): -0.372
composite z-score (Torsin-1A (Homo sapiens) [9]): -0.208
composite z-score [10]: 2.09
z-score [11]: 1.45 (inactive)
composite z-score [12]: 0.0341
z-score [13]: 8.51 (active)
z-score [14]: -0.15 (inactive)
z-score [15]: 0.776 (inactive)
z-score [16]: -0.46 (inactive)
z-score [17]: 4.27
z-score [18]: -2.13 (inactive)
z-score [19]: -0.915 (inactive)
z-score [20]: -2.41

O=C1C2C=CC(C(O)Cc3ccccc3)N(n3cnnc3)C2C(=O)N1Cc1ccccc1 (stereo not given)
composite z-score [1]: 0.0769
z-score [2]: 0.0633 (inactive)
z-score [3]: 0.0973 (inactive)
z-score [4]: -0.0696 (inactive)
z-score [5]: -0.413 (inactive)
composite z-score [6]: 0.0646
composite z-score [7]: -0.0118
composite z-score (Torsin-1A (Homo sapiens) [8]): -0.0992
composite z-score (Torsin-1A (Homo sapiens) [9]): 1.05
composite z-score [10]: -0.373
z-score [11]: -1.07 (inactive)
composite z-score [12]: 0.333
z-score [13]: 1.78 (inactive)
z-score [14]: 1.06 (inactive)
z-score [15]: 1.04 (inactive)
z-score [16]: 0.587 (inactive)
z-score [17]: -0.309
z-score [18]: -0.112 (inactive)
z-score [19]: -1.69 (inactive)
z-score [20]: -1.36

COc1ccc(CCNC(=O)[C@@]2(Sc3ccc(C)cc3)CC(=O)N(C(C)C)[C@@H]2c2ccc(CO)cc2I)cc1
composite z-score [1]: -0.161
z-score [2]: -0.887 (inactive)
z-score [3]: 0.844 (inactive)
z-score [4]: -0.295 (inactive)
z-score [5]: 0.652 (inactive)
composite z-score [6]: -0.738
composite z-score [7]: -0.0986
composite z-score (Torsin-1A (Homo sapiens) [8]): 0.0086
composite z-score (Torsin-1A (Homo sapiens) [9]): -0.622
composite z-score [10]: -0.156
z-score [11]: -0.0322 (inactive)
composite z-score [12]: -0.104
z-score [13]: 5.56 (inactive)
z-score [14]: 0.428 (inactive)
z-score [15]: 0.445 (inactive)
z-score [16]: -0.135 (inactive)
z-score [17]: 0.394
z-score [18]: 0.446 (inactive)
z-score [19]: -0.641 (inactive)
z-score [20]: 1.22

CCCC#C[Si](O[C@H](CC)c1cn(Cc2cccc(Cl)c2)nn1)(C(C)C)C(C)C
composite z-score [1]: 0.227
z-score [2]: -1 (inactive)
z-score [3]: -0.618 (inactive)
z-score [4]: -0.505 (inactive)
z-score [5]: -0.558 (inactive)
composite z-score [6]: 0.379
composite z-score [7]: 0.192
composite z-score (Torsin-1A (Homo sapiens) [8]): 0.882
composite z-score (Torsin-1A (Homo sapiens) [9]): 0.244
composite z-score [10]: 0.773
z-score [11]: 1.68 (inactive)
composite z-score [12]: 0.171
z-score [13]: 0.131 (inactive)
z-score [14]: 0.659 (inactive)
z-score [15]: -0.871 (inactive)
z-score [16]: 0.283 (inactive)
z-score [17]: -0.131
z-score [18]: 0.041 (inactive)
z-score [19]: 0.076 (inactive)
z-score [20]: 0.842

O=C1[C@@]23C=C(Br)[C@H](C[C@@H]2CCOC3)[C@@]12CO2
composite z-score [1]: -0.0248
z-score [2]: 0.35 (inactive)
z-score [3]: 0.725 (inactive)
z-score [4]: 0.221 (inactive)
z-score [5]: 0.767 (inactive)
composite z-score [6]: 0.365
composite z-score [7]: 0.0792
composite z-score (Torsin-1A (Homo sapiens) [8]): 0.441
composite z-score (Torsin-1A (Homo sapiens) [9]): 0.219
composite z-score [10]: 0.534
z-score [11]: -0.0625 (inactive)
composite z-score [12]: -0.216
z-score [13]: -0.306 (inactive)
z-score [14]: -0.261 (inactive)
z-score [15]: -0.0502 (inactive)
z-score [16]: 0.0369 (inactive)
z-score [17]: -0.31
z-score [18]: -0.172 (inactive)
z-score [19]: 0.723 (inactive)
z-score [20]: -0.34

COC(=O)[C@@]1(Cc2ccc(OC)cc2)[C@@H]2C(=CC(=O)[C@H]2CC(=O)C(=O)N2CCCC2)CN1C(=O)c1ccccc1
composite z-score [1]: 0.292
z-score [2]: -1.76 (inactive)
z-score [3]: 0.745 (inactive)
z-score [4]: -0.754 (inactive)
z-score [5]: 0.0528 (inactive)
composite z-score [6]: 0.571
composite z-score [7]: 0.0694
composite z-score (Torsin-1A (Homo sapiens) [8]): -0.234
composite z-score (Torsin-1A (Homo sapiens) [9]): 0.31
composite z-score [10]: -1.35
z-score [11]: -0.97 (inactive)
composite z-score [12]: 0.114
z-score [13]: 5.48 (inactive)
z-score [14]: 0.368 (inactive)
z-score [15]: 1.51 (inactive)
z-score [16]: 1.18 (inactive)
z-score [17]: 0.0866
z-score [18]: 0.143 (inactive)
z-score [19]: 1.54 (inactive)
z-score [20]: 1.14

C=C(/C(=C/C[C@H](OC(C)=O)c1ccc(CO)o1)c1cc(C(=O)OC)ccc1OC)C(C)C
composite z-score [1]: 0.0267
z-score [2]: -3.56 (inactive)
z-score [3]: 0.263 (inactive)
z-score [4]: 2.22 (inactive)
z-score [5]: 0.769 (inactive)
composite z-score [6]: -0.489
composite z-score [7]: 0.0051
composite z-score (Torsin-1A (Homo sapiens) [8]): -0.501
composite z-score (Torsin-1A (Homo sapiens) [9]): 0.241
composite z-score [10]: 1.05
z-score [11]: 0.376 (inactive)
composite z-score [12]: -0.0559
z-score [13]: 2.48 (inactive)
z-score [14]: -1.22 (inactive)
z-score [15]: 2.6 (inactive)
z-score [16]: -2.17 (inactive)
z-score [17]: 2.41
z-score [18]: -1.66 (inactive)
z-score [19]: -1.85 (inactive)
z-score [20]: -2.34

COc1ccc(CCNC(=O)[C@@]2(C)c3ccccc3C(=O)N(C(C)C)[C@H]2c2ccc(CO)cc2)cc1
composite z-score [1]: 0.435
z-score [2]: -1.03 (inactive)
z-score [3]: 1.08 (inactive)
z-score [4]: 0.827 (inactive)
z-score [5]: 0.727 (inactive)
composite z-score [6]: 0.454
composite z-score [7]: -0.102
composite z-score (Torsin-1A (Homo sapiens) [8]): 0.0534
composite z-score (Torsin-1A (Homo sapiens) [9]): -0.176
composite z-score [10]: 0.794
z-score [11]: 0.312 (inactive)
composite z-score [12]: -0.28
z-score [13]: 1.66 (inactive)
z-score [14]: 0.133 (inactive)
z-score [15]: 0.386 (inactive)
z-score [16]: -0.0145 (inactive)
z-score [17]: -0.441
z-score [18]: -1.12 (inactive)
z-score [19]: -0.479 (inactive)
z-score [20]: -0.224
